Assay results as given in the supplement of paper PMC10849652.
About 7,900 targets were measured; listed, in parts, are those with a hit and a random draw of the rest. About 0.6% of all pairs of compound and target were hits.

Key:
Assay in all cases: log2 fold change, soluble protein after heating vs DMSO (PISA); higher = thermal stabilisation; K562 cells, 10 uM, 30 min; active = over 0.2 and 3.5 SD of the protein, either way, in both replicates (recomputed)
[1] = compound: NC(=O)Nc1cc(-c2cccc(F)c2)sc1C(=O)N[C@H]1CCCNC1
Method in brief: (§1)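 K562 cells at 2×10^6 cells/mL were exposed to 10 μM compound for 30 min, then aliquots were heated for 3 min across 48°C-58°C, pooled, and extracted in PBS containing 0.5% NP-40 at 4°C. The supernatant after 21,000xg for 90 min was taken as soluble protein and measured by TMTpro 16plex LC-MS/MS with channel sums equalised. Thermal stability is reported relative to control samples, with values from duplicates. Fold changes are given on a log2 scale.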

[2] = compound: NC(=O)c1cnc(N[C@@H]2CCCC[C@@H]2N)nc1Nc1cccc(-n2nccn2)c1
Method in brief: as §1

[3] = compound: NC1(c2ccc(-c3nc4ccn5c(=O)[nH]nc5c4cc3-c3ccccc3)cc2)CCC1
Method in brief: as §1

[4] = compound: NCC(=O)Nc1ccc(-n2nc(C(F)(F)F)cc2-c2ccc3c(ccc4ccccc43)c2)cc1
Method in brief: as §1

entinostat = compound: Nc1ccccc1NC(=O)c1ccc(CNC(=O)OCc2cccnc2)cc1 [entinostat]
Method in brief: as §1

vorinostat = compound: O=C(CCCCCCC(=O)Nc1ccccc1)NO [vorinostat]
Method in brief: as §1

citarinostat = compound: O=C(CCCCCCNC(=O)c1cnc(N(c2ccccc2)c2ccccc2Cl)nc1)NO [citarinostat]
Method in brief: as §1

silmitasertib = compound: O=C(O)c1ccc2c(c1)nc(Nc1cccc(Cl)c1)c1ccncc12 [silmitasertib]
Method in brief: as §1

[5] = compound: O=C1NC(=O)C(c2cnc3ccccn23)=C1c1cn2c3c(cc(F)cc13)CN(C(=O)N1CCCCC1)CC2
Method in brief: as §1

[6] = compound: c1cc(OCCN2CCCCC2)cc(-c2n[nH]c3ccc(-c4nnc[nH]4)cc23)c1
Method in brief: as §1

Measured: log2 fold change

ATP6V1F isoform 2 (UniProt Q16864)
inactive: [1] 0.175 | [2] 0.221 | [3] -0.078 | [4] 0.143 | entinostat 0.087 | vorinostat -0.092 | citarinostat 0.026 | silmitasertib -0.042 | [5] -0.073 | [6] 0.026

BST2 (UniProt Q10589)
inactive: [1] 0.031 | [2] 0.02 | [3] 0.003 | [4] 0.132 | entinostat 0.03 | vorinostat -0.026 | citarinostat -0.058 | silmitasertib 0.009 | [5] 0.112 | [6] -0.092

BLOC1S3 (UniProt Q6QNY0)
inactive: [1] 0.057 | [2] 0 | [3] -0.014 | [4] -0.023 | entinostat -0.06 | vorinostat 0.039 | citarinostat -0.018 | silmitasertib 0.006 | [5] -0.013 | [6] -0.014

AP2M1 (UniProt Q96CW1)
active: [1] -0.293 | [5] -0.237
inactive: [2] 0.004 | [3] 0.012 | [4] -0.003 | entinostat -0.007 | vorinostat 0.06 | citarinostat -0.004 | silmitasertib 0.029 | [6] -0.209

ARL3 (UniProt P36405)
UniProt P36405, sequence (P36405 whole entry, looked up): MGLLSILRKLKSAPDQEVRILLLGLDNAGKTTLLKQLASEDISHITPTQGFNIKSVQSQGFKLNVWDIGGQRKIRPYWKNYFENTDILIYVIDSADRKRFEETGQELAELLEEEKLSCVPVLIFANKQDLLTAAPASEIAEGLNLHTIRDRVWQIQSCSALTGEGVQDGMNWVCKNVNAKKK
inactive: [1] 0.02 | [2] -0.005 | [3] -0.051 | [4] 0.006 | entinostat -0.024 | vorinostat -0.013 | citarinostat 0.05 | silmitasertib 0 | [5] -0.001 | [6] -0.022

AFDN isoform 5 (UniProt P55196)
inactive: [1] -0.154 | [2] -0.009 | [3] -0.099 | [4] -0.025 | entinostat 0.008 | vorinostat 0.019 | citarinostat 0.079 | silmitasertib -0.012 | [5] -0.052 | [6] -0.068

ACBD6 (UniProt Q9BR61)
inactive: [1] -0.089 | [2] -0.077 | [3] -0.006 | [4] 0.001 | entinostat -0.048 | vorinostat 0.086 | citarinostat 0.084 | silmitasertib 0.134 | [5] 0.022 | [6] 0.271

ARL1 (UniProt P40616)
inactive: [1] 0.142 | [2] 0.055 | [3] -0.173 | [4] -0.019 | entinostat 0.031 | vorinostat 0.149 | citarinostat 0.161 | silmitasertib 0.006 | [5] 0.04 | [6] 0.007

BCLAF1 (UniProt Q9NYF8)
UniProt Q9NYF8, sequence (Q9NYF8 whole entry, looked up): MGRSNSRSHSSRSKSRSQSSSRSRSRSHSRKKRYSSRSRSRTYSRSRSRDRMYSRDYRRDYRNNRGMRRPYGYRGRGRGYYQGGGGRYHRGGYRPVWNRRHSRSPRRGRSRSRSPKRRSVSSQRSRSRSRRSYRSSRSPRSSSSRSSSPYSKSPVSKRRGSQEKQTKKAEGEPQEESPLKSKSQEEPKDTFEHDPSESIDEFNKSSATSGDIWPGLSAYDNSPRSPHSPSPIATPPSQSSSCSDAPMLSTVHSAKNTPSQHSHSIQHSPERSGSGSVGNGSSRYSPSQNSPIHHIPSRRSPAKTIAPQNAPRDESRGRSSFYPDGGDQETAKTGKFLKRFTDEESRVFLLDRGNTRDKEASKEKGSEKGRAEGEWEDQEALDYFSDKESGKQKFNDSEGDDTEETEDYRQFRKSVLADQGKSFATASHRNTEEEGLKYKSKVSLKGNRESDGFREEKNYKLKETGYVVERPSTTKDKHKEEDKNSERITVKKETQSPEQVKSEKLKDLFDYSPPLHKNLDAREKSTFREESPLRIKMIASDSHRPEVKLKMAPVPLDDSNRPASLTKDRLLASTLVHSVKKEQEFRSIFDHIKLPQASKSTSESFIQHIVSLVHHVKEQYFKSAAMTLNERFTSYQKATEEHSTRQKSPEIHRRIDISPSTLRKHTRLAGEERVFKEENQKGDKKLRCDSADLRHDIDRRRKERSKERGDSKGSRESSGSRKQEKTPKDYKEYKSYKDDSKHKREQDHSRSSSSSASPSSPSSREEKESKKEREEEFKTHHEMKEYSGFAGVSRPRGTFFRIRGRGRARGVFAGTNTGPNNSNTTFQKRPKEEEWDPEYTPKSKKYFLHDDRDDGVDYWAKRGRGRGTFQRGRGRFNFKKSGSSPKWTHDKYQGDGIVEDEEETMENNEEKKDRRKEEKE
inactive: [1] 0.01 | [2] 0.006 | [3] 0.003 | [4] 0.064 | entinostat 0.047 | vorinostat 0.109 | citarinostat 0.07 | silmitasertib -0.361 | [5] 0.128 | [6] -0.31

AARSD1 isoform 3 (UniProt Q9BTE6)
active: [3] -0.214
inactive: [1] -0.051 | [2] -0.008 | [4] -0.04 | entinostat 0.054 | vorinostat -0.113 | citarinostat 0.033 | silmitasertib 0.046 | [5] 0.008 | [6] 0.011

ACSL3 (UniProt O95573)
UniProt O95573, sequence (O95573 whole entry, looked up): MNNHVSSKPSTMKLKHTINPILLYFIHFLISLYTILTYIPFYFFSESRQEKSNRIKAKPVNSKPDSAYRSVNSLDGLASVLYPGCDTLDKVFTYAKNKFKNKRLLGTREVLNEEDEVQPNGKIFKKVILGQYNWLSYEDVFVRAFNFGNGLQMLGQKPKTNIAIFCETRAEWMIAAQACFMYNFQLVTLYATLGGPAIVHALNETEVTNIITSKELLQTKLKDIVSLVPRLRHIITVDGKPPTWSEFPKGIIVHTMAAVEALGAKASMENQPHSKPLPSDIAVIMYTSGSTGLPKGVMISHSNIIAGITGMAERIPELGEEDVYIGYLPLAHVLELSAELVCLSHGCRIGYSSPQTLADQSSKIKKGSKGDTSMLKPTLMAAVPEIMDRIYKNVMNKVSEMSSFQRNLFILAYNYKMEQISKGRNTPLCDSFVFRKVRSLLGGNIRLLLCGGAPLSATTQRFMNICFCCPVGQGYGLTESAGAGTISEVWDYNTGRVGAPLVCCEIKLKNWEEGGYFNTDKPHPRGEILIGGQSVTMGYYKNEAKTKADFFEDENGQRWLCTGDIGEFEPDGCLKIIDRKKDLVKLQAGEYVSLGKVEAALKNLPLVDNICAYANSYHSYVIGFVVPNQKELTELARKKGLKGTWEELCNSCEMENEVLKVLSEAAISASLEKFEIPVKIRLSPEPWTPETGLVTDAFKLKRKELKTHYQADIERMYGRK
inactive: [1] 0.009 | [2] -0.041 | [3] -0.095 | [4] -0.042 | entinostat 0.047 | vorinostat 0.049 | citarinostat 0.047 | silmitasertib 0.074 | [5] -0.045 | [6] 0.028

AFDN isoform 1 (UniProt P55196)
inactive: [1] -0.016 | [2] 0.048 | [3] -0.043 | [4] -0.031 | entinostat 0.047 | vorinostat -0.033 | citarinostat 0.079 | silmitasertib 0.002 | [5] -0.054 | [6] -0.141

ACSL4 (UniProt O60488)
UniProt O60488, sequence (O60488 whole entry, looked up): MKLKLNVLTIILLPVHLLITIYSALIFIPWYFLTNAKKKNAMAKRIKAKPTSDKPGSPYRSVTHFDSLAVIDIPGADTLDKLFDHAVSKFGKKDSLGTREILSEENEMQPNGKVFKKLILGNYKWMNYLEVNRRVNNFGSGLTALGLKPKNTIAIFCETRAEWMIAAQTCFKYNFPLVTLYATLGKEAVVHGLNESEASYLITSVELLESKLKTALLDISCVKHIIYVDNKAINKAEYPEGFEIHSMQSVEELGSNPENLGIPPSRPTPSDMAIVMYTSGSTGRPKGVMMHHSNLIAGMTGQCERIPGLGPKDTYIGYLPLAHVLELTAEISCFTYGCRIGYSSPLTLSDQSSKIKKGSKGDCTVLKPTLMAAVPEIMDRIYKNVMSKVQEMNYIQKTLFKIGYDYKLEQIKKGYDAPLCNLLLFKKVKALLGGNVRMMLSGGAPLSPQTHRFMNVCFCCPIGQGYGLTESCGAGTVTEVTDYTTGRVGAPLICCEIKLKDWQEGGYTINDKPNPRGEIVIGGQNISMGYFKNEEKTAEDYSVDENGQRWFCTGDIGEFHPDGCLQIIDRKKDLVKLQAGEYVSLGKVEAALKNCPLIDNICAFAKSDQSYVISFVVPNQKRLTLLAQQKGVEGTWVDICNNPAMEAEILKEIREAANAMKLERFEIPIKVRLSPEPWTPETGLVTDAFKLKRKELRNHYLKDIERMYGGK
inactive: [1] -0.087 | [2] -0.097 | [3] -0.057 | [4] -0.023 | entinostat 0.081 | vorinostat 0.029 | citarinostat 0.044 | silmitasertib 0.149 | [5] 0.003 | [6] 0.017

ATF1 (UniProt P18846)
UniProt P18846, sequence (P18846 whole entry, looked up): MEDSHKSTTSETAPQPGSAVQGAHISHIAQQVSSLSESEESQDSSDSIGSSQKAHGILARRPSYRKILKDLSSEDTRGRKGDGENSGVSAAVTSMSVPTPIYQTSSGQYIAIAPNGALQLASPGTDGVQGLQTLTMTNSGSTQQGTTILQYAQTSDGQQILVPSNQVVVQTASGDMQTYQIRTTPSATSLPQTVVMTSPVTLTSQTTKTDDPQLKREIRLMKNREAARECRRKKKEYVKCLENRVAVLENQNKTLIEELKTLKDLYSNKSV
active: [5] 0.372
inactive: [1] 0.038 | [2] 0.096 | [3] 0.063 | [4] 0.127 | entinostat 0.066 | vorinostat -0.102 | citarinostat 0.144 | silmitasertib -0.146 | [6] -0.091

AGPAT5 (UniProt Q9NUQ2)
inactive: [1] -0.044 | [2] 0.016 | [3] -0.029 | [4] -0.047 | entinostat -0.027 | vorinostat -0.002 | citarinostat 0.045 | silmitasertib -0.001 | [5] -0.076 | [6] -0.027

ALG5 (UniProt Q9Y673)
UniProt Q9Y673, sequence (Q9Y673 whole entry, looked up): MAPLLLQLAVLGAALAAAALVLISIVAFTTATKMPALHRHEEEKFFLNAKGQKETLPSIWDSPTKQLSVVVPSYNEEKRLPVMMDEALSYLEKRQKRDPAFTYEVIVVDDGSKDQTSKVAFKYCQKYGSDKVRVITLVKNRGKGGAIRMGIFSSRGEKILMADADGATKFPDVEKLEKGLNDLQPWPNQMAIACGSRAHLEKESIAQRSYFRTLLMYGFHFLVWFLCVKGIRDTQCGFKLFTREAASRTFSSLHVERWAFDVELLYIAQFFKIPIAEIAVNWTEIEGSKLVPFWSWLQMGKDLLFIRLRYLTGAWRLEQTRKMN
inactive: [1] -0.047 | [2] -0.129 | [3] -0.029 | [4] -0.031 | entinostat 0.02 | vorinostat 0.052 | citarinostat 0.051 | silmitasertib 0.075 | [5] -0.106 | [6] 0.08

ATP6V0A2 (UniProt Q9Y487)
inactive: [1] -0.002 | [2] -0.072 | [3] -0.143 | [4] -0.024 | entinostat 0.021 | vorinostat 0 | citarinostat 0.036 | silmitasertib 0.079 | [5] 0.061 | [6] -0.043

APAF1 (UniProt O14727)
UniProt O14727, sequence (O14727 whole entry, looked up): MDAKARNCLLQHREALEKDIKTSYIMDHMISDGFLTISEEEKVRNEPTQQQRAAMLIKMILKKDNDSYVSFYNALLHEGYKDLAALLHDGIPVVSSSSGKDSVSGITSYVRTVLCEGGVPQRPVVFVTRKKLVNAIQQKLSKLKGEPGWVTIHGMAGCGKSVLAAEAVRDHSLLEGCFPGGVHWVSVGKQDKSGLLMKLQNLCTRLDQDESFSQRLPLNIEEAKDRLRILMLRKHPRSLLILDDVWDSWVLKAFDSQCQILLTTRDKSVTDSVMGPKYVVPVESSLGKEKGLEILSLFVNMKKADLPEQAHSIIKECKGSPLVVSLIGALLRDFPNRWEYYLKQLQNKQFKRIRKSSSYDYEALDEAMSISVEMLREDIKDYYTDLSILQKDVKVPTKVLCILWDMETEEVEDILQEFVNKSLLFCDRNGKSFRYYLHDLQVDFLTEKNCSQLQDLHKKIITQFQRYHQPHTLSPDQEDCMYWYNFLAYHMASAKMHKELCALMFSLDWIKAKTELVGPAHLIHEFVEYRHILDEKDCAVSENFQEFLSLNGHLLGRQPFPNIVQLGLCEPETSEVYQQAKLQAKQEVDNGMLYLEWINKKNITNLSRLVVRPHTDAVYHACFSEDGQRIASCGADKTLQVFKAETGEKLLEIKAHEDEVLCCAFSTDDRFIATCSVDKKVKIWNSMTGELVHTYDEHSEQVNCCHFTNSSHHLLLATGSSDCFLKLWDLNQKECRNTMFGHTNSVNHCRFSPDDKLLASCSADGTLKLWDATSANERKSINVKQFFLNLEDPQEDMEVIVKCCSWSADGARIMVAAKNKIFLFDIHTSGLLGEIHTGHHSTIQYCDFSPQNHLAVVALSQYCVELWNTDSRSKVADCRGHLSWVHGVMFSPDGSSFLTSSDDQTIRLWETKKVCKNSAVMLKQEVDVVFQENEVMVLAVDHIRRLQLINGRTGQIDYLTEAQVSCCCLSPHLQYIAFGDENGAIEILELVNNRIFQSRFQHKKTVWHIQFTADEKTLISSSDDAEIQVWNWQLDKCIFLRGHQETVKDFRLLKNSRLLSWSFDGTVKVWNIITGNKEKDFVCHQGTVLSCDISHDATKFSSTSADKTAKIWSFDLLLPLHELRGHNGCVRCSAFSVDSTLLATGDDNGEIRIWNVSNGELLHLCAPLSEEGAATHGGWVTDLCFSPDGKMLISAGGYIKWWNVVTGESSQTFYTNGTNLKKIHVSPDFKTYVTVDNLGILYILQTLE
inactive: [1] 0.016 | [2] 0.033 | [3] -0.116 | [4] -0.104 | entinostat 0.031 | vorinostat 0.048 | citarinostat 0.093 | silmitasertib -0.116 | [5] -0.062 | [6] -0.016

AHSA1 (UniProt O95433)
UniProt O95433, sequence (O95433 whole entry, looked up): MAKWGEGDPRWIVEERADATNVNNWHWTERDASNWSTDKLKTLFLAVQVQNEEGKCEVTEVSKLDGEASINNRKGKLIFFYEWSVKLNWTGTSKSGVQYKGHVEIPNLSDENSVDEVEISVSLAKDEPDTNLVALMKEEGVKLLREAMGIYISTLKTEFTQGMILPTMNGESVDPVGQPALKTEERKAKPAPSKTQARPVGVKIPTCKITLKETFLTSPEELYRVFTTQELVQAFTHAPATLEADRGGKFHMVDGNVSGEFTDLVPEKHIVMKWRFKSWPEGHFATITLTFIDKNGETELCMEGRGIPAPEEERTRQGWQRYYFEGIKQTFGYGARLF
inactive: [1] -0.002 | [2] -0.005 | [3] -0.131 | [4] -0.043 | entinostat 0.022 | vorinostat 0.013 | citarinostat 0.026 | silmitasertib 0.019 | [5] -0.009 | [6] -0.003

ATP13A2 (UniProt Q9NQ11)
inactive: [1] 0.032 | [2] 0.01 | [4] 0.064 | entinostat -0.005 | vorinostat 0.005 | citarinostat -0.054 | silmitasertib 0.026 | [5] -0.052 | [6] -0.025
active: [3] -0.336

ANAPC2 (UniProt Q9UJX6)
inactive: [1] 0.079 | [2] -0.025 | [3] -0.063 | [4] -0.023 | entinostat 0.02 | vorinostat 0.074 | citarinostat 0.124 | silmitasertib 0.087 | [5] 0.027 | [6] -0.049

ALDH2 (UniProt P05091)
inactive: [1] 0.012 | [2] -0.039 | [3] -0.046 | [4] -0.016 | entinostat -0.007 | citarinostat 0.043 | silmitasertib -0.038 | [5] -0.001 | [6] -0.023
active: vorinostat 0.216

ARFIP1 (UniProt P53367)
inactive: [1] 0.116 | [2] -0.002 | [3] -0.162 | [4] 0.062 | entinostat 0.079 | vorinostat 0.031 | citarinostat 0.121 | silmitasertib -0.011 | [5] -0.042 | [6] -0.048

ADD3 (UniProt Q9UEY8)
inactive: [1] 0.03 | [2] -0.014 | [3] 0.047 | [4] -0.001 | entinostat -0.051 | vorinostat -0.01 | citarinostat -0.015 | silmitasertib 0.001 | [5] -0.037 | [6] -0.024

AP2S1 (UniProt P53680)
active: [1] -0.386 | [5] -0.314
inactive: [2] 0.102 | [3] -0.009 | [4] -0.039 | entinostat -0.066 | vorinostat 0.108 | citarinostat -0.077 | silmitasertib 0.011 | [6] -0.217

BECN1 (UniProt Q14457)
inactive: [1] 0.045 | [2] 0.083 | [3] -0.006 | [4] -0.016 | entinostat -0.024 | vorinostat -0.073 | citarinostat -0.046 | silmitasertib 0.026 | [5] -0.071 | [6] 0.021

ACADM isoform 2 (UniProt P11310)
inactive: [1] -0.044 | [2] 0.01 | [3] -0.024 | [4] 0.029 | entinostat -0.019 | vorinostat -0.007 | citarinostat 0.037 | silmitasertib -0.032 | [5] -0.101 | [6] 0.009

ATP5IF1 (UniProt Q9UII2)
inactive: [1] -0.039 | [2] -0.01 | [3] -0.02 | [4] 0.086 | entinostat -0.021 | vorinostat -0.07 | citarinostat -0.124 | silmitasertib -0.044 | [5] -0.092 | [6] 0.092

AMD1 (UniProt P17707)
inactive: [1] 0.043 | [2] -0.091 | [3] -0.074 | [4] -0.149 | entinostat -0.038 | vorinostat -0.093 | citarinostat 0.007 | silmitasertib 0.004 | [5] -0.007 | [6] -0.08

ACTR1B (UniProt P42025)
inactive: [1] 0.075 | [2] 0.027 | [3] -0.003 | [4] 0.004 | entinostat -0.034 | citarinostat 0.078 | silmitasertib 0.023 | [5] 0.06 | [6] -0.004
active: vorinostat 0.459

AP2A1 (UniProt O95782)
active: [1] -0.38 | [5] -0.275 | [6] -0.227
inactive: [2] 0.061 | [3] 0.041 | [4] 0.026 | entinostat -0.002 | vorinostat 0.038 | citarinostat 0.005 | silmitasertib 0.047

ANKRD29 (UniProt Q8N6D5)
UniProt Q8N6D5, sequence (Q8N6D5 whole entry, looked up): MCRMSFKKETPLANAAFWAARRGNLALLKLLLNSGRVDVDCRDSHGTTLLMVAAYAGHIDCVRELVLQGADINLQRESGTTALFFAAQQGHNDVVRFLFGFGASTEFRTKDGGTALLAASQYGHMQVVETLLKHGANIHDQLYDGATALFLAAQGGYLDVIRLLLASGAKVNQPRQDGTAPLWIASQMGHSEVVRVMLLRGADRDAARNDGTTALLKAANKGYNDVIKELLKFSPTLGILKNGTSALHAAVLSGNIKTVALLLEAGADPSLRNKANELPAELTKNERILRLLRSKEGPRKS
inactive: [1] -0.044 | [2] -0.181 | [3] -0.337 | [4] -0.119 | entinostat -0.03 | vorinostat 0.061 | citarinostat -0.002 | silmitasertib 0.039 | [5] -0.2 | [6] -0.051

ARFGAP1 (UniProt Q8N6T3)
inactive: [1] -0.036 | [2] -0.033 | [3] -0.073 | [4] -0.052 | entinostat 0.041 | vorinostat 0.006 | citarinostat 0.056 | silmitasertib 0.063 | [5] -0.092 | [6] 0.035

AKAP8 (UniProt O43823)
inactive: [1] -0.043 | [2] -0.037 | [3] 0.023 | [4] -0.012 | entinostat -0.024 | vorinostat 0.01 | citarinostat 0.002 | silmitasertib -0.13 | [5] -0.1 | [6] -0.043
